Measurements: PubChem BioAssay AID588342 (National Center for Advancing Translational Sciences (NCATS), 2011)
About 25,000 (6.9%) of roughly 360,000 compounds were called active. Entries that show only a call come without a potency. Another 9% or so got no clear call; they are omitted. This is one part of a sample in which actives are shown more often than they occur. Calls follow the shape of the dose curve; as a rule, active = well fitted inhibition curve with a large enough effect; inconclusive = small, poorly fitted or top-dose-only effect; inactive = flat fitted curve, though single readings scatter.

target: Luciferin 4-monooxygenase (Photinus pyralis) (UniProt P08659); assay: qHTS profiling assay for firefly luciferase inhibitor/activator using purifed enzyme and Km concentrations of substrates (counterscreen for miR-21 project); conditions: purified FLuc, luminescence inhibition; series mostly up to 57.5 µM; also: nearly all actives have a fitted effect of over 55% in size
In short: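 Purified P. pyralis luciferase, 10 nM final, with Km-level 10 uM D-luciferin and 10 uM ATP in 50 mM Tris acetate pH 7.5, 10 mM Mg acetate, 0.01% Tween-20, 0.05% BSA; 6-point qHTS titration about 60 µM downward; luminescence read.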
Potency is read from the fitted curve at half-maximal effect.

Sequence of Luciferin 4-monooxygenase (Photinus pyralis) (P08659 whole entry, looked up): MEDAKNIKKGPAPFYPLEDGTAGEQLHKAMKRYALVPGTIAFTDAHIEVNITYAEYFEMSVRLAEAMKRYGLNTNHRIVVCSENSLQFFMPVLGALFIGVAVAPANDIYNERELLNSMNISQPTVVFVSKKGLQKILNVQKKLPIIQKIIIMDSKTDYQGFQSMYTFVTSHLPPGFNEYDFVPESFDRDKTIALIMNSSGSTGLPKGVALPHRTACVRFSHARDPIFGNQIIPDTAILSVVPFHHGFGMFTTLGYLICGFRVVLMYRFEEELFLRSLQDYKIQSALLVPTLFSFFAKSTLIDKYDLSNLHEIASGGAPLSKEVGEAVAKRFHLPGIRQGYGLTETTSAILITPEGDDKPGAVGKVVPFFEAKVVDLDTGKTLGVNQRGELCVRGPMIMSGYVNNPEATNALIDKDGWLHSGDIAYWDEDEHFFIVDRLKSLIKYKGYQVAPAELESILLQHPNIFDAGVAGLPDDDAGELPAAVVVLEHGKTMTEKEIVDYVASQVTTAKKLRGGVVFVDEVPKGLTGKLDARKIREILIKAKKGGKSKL

SMILES | Potency
Cc1ccc(-c2ccc(=O)n(CC(=O)NCCCN3CCCCC3)n2)cc1 | inactive
C#CCOc1ccc(C2CC(=O)Nc3c2c(C)nn3-c2nc(C)cc(C)n2)cc1 (centres undefined) | inactive
COc1ccc([N+](=O)[O-])cc1NC(=O)c1ccc(N(Cc2ccccc2C)S(C)(=O)=O)cc1 | inactive
CCOc1ccc(C2C(C(=O)Nc3ccc(Cl)cc3)=C(C)Nc3nc(C(F)(F)F)nn32)cc1 (centres undefined) | inactive
CS(=O)(=O)c1ccc(C(=O)OCC(=O)NNC(=O)COc2ccc(Cl)cc2)cc1 | inactive
CC(OC(=O)CN1C(=O)c2ccccc2C1=O)C(=O)c1ccccc1 (centres undefined) | inactive
Cc1cccc(/C(N)=N/OC(=O)c2ccccc2Cl)c1 | 0.757 µM (active)
CCc1nnc(SCC(=O)Nc2cc(OC)ccc2OC)nc1CC | inactive
Cc1cc(C)c(NC(=O)CSc2nc3nccnc3c(=O)n2CCc2c[nH]c3ccccc23)c(C)c1 | inactive
CCCCCn1c(=O)[nH]c2cc(C(=O)NCCN(C)CCCC)ccc2c1=O | inactive
c1cc(-c2nn[nH]n2)ccc1CN1CCCCC1 | inactive
Cc1ccc(-c2cn3cc(C)ccc3n2)cc1 | 0.107 µM (active)
O=C(/C=C/c1ccc(Cl)c([N+](=O)[O-])c1)c1cccnc1 | inactive
CC(=O)NCCC(=O)Nc1nc(-c2ccc3c(c2)OCCO3)cs1 | 19 µM (active)
Cc1nn(-c2ccccc2)c(Cl)c1/C=N/NC(=O)c1nn(C)cc1[N+](=O)[O-] | 10.7 µM (active)
Cc1cccc(N(CC(=O)Nc2ccc(-c3nc4ccc(C)cc4s3)cc2)S(C)(=O)=O)c1 | 5.36 µM (active)
CCN(CC)S(=O)(=O)c1cc(C(=O)Nc2cc(S(=O)(=O)N3CCOCC3)ccc2N2CCCC2)ccc1F | inactive
COc1ccccc1N1CCN(C(CNC(=O)C(=O)NCc2ccc(C)cc2)c2cccnc2)CC1 (centres undefined) | inactive
COc1cc(NC(=O)CN(C)S(=O)(=O)c2ccc3nc(C)sc3c2)cc(OC)c1 | inactive
C[C@H](NC(=O)c1[nH]cnc1C(=O)Nc1nccs1)c1ccccc1 | inactive
Cc1cc(C)cc(NC(=O)CCS(=O)(=O)c2cc3c4c(c2)CCN4C(=O)CC3)c1 | inactive
Cc1ccc(Nc2nnc(SC(C)C(=O)NC3CC3)s2)cc1 (centres undefined) | inactive
CCCC(=O)Nc1ccc2oc(-c3ccc(O)c(Br)c3)nc2c1 | 2.39 µM (active)
CC(=O)NN1C(=O)c2ccccc2NC1c1ccccc1 (centres undefined) | inactive
CCN(CC)S(=O)(=O)c1ccc(NC(=O)CN(c2cccc(F)c2)S(C)(=O)=O)cc1 | inactive
Cc1cccc(-n2ncc(C(=O)N3CCN(c4ccc(Cl)cc4)CC3)c2C2CCN(C(=O)OC(C)(C)C)CC2)c1 | inactive
Cc1cc(NC(=O)[C@H](C)NC(=O)c2ccco2)ccc1Br | inactive
CCCNC(=O)CCc1c(C)nc2c(c(C)nn2-c2ccc(C)cc2)c1C | inactive
COCCn1c(SCC(=O)Nc2cc(Cl)ccc2OC)nc2c(c1=O)SC(C)C2 (centres undefined) | inactive
